According to PubChem BioAssay (NCI):
The panel holds about 83,000 compounds, 20% with a hit somewhere; the sample as a whole holds those more often.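 Growth was measured after 48 h exposure to one concentration of compound in 96-well plates. Values under 10 count as active.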 Values without a mark were called inactive. Active and inactive are the calls of the source.

Legend:
Test in all cases: NCI-60 one-dose screen, 48 h (100 = growth as untreated, 0 = no growth, -100 = all killed)
SK-MEL-2 melanoma = settings: 10 µM
EKVX NSCLC = settings: 10 µM unless noted
SN12C renal = settings: 10 µM unless noted
UO-31 renal = settings: 10 µM unless noted
TK-10 renal = settings: 10 µM unless noted
ACHN renal = settings: 10 µM unless noted
CAKI-1 renal = settings: 10 µM unless noted
CCRF-CEM leukemia = settings: 10 µM unless noted
MOLT-4 leukemia = settings: 10 µM unless noted
A498 renal = settings: 10 µM unless noted

Row | Structure (SMILES) | growth (SK-MEL-2 melanoma) | growth (EKVX NSCLC) | growth (SN12C renal) | growth (UO-31 renal) | growth (TK-10 renal) | growth (ACHN renal) | growth (CAKI-1 renal) | growth (CCRF-CEM leukemia) | growth (MOLT-4 leukemia) | growth (A498 renal)
1 | O=C1CC(c2cccc(F)c2)c2c(n[nH]c2-c2ccc(Cl)cc2)N1 (stereo unspecified) | 110% | 85.1% | 92.8% | 79.3% | 94.1% | 90% | 77.7% | 101% | 88% | –
2 | Cc1ccsc1C(NC(=O)c1ccccc1)c1cc(Cl)c2cccnc2c1O (stereo unspecified) | 12.6% | 18.2% | 23.2% | 2.22% (active) | 27.6% | 10.8% | 15.7% | 9.96% (active) | 14.6% | –
3 | CCNCCNc1cc(-c2ccc(Cl)c(Cl)c2)c(C#N)c2nc3ccccc3n12 | -83.1% (active) | -80% (active) | -68.9% (active) | -84% (active) | -84.3% (active) | -90.5% (active) | -95.4% (active) | -30.3% (active) | -43.4% (active) | -76.6% (active)
4 | CCCCCCCC(=O)SCC/C=C/[C@@H]1CC(=O)NCc2cccc(n2)C2=N[C@@](C)(CS2)C(=O)N[C@@H](C(C)C)C(=O)O1 | -1.86% (active) | 22.2% | 22.6% | -8.17% (active) | -16.1% (active) | -11.8% (active) | -38.8% (active) | 30.6% | 14.3% | –
5 | CC1(O)CCC(Nc2cc(-c3ccc(C(F)(F)F)cc3)c(C#N)c3nc4ccccc4n23)CC1 (stereo unspecified) | 73.4% | 54.1% | 63.9% | 47.1% | 71.4% | 59.8% | 54.6% | 64.9% | 27.5% | 46.8%
6 | N#Cc1c(-c2ccc(C(F)(F)F)cc2)c(F)c(NCCC2CCC(O)C2)n2c1nc1ccccc12 (stereo unspecified) | 101% | 43.8% | 49.1% | 52.6% | 83.6% | 61.2% | 26.6% | – | 45.9% | 35.4%
7 | O=C(NCCO)Nc1ccc(-c2nc(N3CCOCC3)c3cccn3n2)cc1 | -9.19% (active) | 3.13% (active) | 5.36% (active) | -18.2% (active) | -23.5% (active) | 9.2% (active) | 9.37% (active) | 27.4% | 16.2% | -54.8% (active)
8 | C=C1C(=O)O[C@H]2[C@H]1CC/C(C=Nc1c(N)cc(C(F)(F)F)cc1C(F)(F)F)=C\CC[C@@]1(C)O[C@@H]21 | -39.1% (active) | -36.2% (active) | -43.2% (active) | -89.8% (active) | -41% (active) | -89.4% (active) | -59.3% (active) | 4.15% (active) | -13.5% (active) | 34.8%
9 | Cc1nn(-c2nc3ccccc3[nH]2)c2c1C(c1ccc(OCc3ccc(F)cc3)cc1)CC(=O)N2 (stereo unspecified) | 30.7% | 81.7% | 55.4% | 36.9% | 56.1% | 48.2% | 66.2% | 52.8% | 7.48% (active) | –
10 | NN1C(=O)CSC1=S | 95% | 98.6% | 102% | 94% | 95.2% | 107% | 93.9% | 108% | 98.8% | –
11 | CCCCCCCC(=O)SCC/C=C/[C@@H]1CC(=O)NCc2nc(co2)C2=N[C@@](C)(CS2)C(=O)N[C@@H](C(C)C)C(=O)O1 | -3.78% (active) | 16.2% | 12.6% | -13.5% (active) | -18.6% (active) | -27.5% (active) | -50.8% (active) | 19.3% | 3.84% (active) | –
12 | CC(C)(C)C(=O)OCOP(=O)(OCOC(=O)C(C)(C)C)C1CCCN(OC(=O)c2ccccc2)C1=O (stereo unspecified) | 51% | 21.4% | 4.97% (active) | 11.5% | 11.7% | 15.7% | – | 4.03% (active) | 7.12% (active) | 10.9%
13 | Nc1nc(N)c2cc(CNc3ccc(C(=O)NC(CC(=O)O)C(=O)O)cc3)ccc2n1 (stereo unspecified) | 72.3% | 43.2% | 15.5% | 35.8% | 61.2% | 25.9% | – | 23% | 32.8% | 19.1%
14 | C[C@@H](C[C@H](CCO)c1cc(C(F)(F)F)cc(C(F)(F)F)c1)c1ccc2ccccc2c1 | 82.2% | 81.3% | 96.4% | 79% | 95% | 98.7% | – | 84.2% | 71% | 120%
15 | COc1cc(NCCN(CC(C)C)CC(C)C)c2ncc(C)cc2c1 | 74.8% | 74.9% | 74.7% | 64% | 139% | 77.7% | – | 86.4% | 54.9% | 113%
16 | CC(=O)OCCC/C(=C\c1ccc2ccccc2c1)[N+](=O)[O-] | -68.5% (active) | 42.1% | -66.4% (active) | -99.8% (active) | -64.4% (active) | -92.6% (active) | – | -49.4% (active) | -26.1% (active) | -22.4% (active)
17 | Cc1cc2c3c(cccc3c1)C(=O)c1ccccc1-2 | 105% | 78.1% | 97% | 60.5% | 106% | 97.6% | – | 118% | 87.2% | 93.2%
18 | CCN(CC)Cc1cc(Nc2cc(C(F)(F)F)c(C#N)c3nc4ccccc4n23)ccc1O | 4.36% (active) | 15.8% | 5.86% (active) | -17.4% (active) | 10.6% | 4.68% (active) | – | 5.56% (active) | 4.11% (active) | -14.2% (active)
19 | COC(=O)c1[nH]cnc1/N=N/N(C)CCO | 108% | 97.9% | 102% | 84.9% | 129% | 103% | – | 102% | 85.8% | 121%
20 | CC(C)[C@@H]1CC[C@]2(CO2)[C@@H]2C(=O)OCC(C(=O)O)=C[C@H]21 | -65.8% (active) | 71.5% | 2.26% (active) | 5.96% (active) | 11.6% | 3.14% (active) | 6.64% (active) | 0.852% (active) | -17.6% (active) | –
21 | COc1ccc(-c2nc(N)ncc2Oc2ccccc2OC)c(O)c1 | 17.4% | 40.1% | 48.7% | 46% | 55.9% | 43.5% | – | 19.7% | 26.9% | 34.3%
22 | C=CC[n+]1c(/C=C/C=C2\N(C)c3ccccc3C2(C)C)sc2ccc(OC)cc21 | -13.4% (active) | 10.9% | 11.7% | 13.7% | 32.8% | 10.8% | – | 21.5% | 10.2% | 17.7%
23 | COc1ccc2c(CCCCC(c3ccccc3)c3ccccc3)c3[n+](cc2c1OC)CCc1cc2c(cc1-3)OCO2 | -70.4% (active) | -31.8% (active) | -77.7% (active) | -42.1% (active) | -51% (active) | -19.1% (active) | 16.6% | 5.53% (active) | -20.7% (active) | –
24 | Cc1cc(N(CCNc2ccnc3cc(Cl)ccc23)Cc2ccc3c(c2)OCO3)nc(N2CCCC2)n1 | -39.9% (active) | 35.8% | 27.9% | -56.2% (active) | -43.5% (active) | -49.1% (active) | – | -0.451% (active) | -17.7% (active) | -2.25% (active)
25 | Cc1ccc(N=C2CSc3nnc(-c4csc5c4CCCC5)n3N2)cc1 | 61.6% | 41.9% | 48.5% | 57.9% | 78.9% | 52% | – | 16.8% | 23.2% | 12.1%
26 | CC(C)[C@@H](C)/C=C/[C@@H](C)[C@H]1CCC2=C3C=CC4=CC(=O)CC[C@]4(C)[C@H]3CC[C@@]21C | 101% | 99.1% | 101% | 92% | 87.8% | 109% | 93.9% | 82.2% | 85.5% | –
27 | Cc1cc(N(CCNc2ccnc3cc(Cl)ccc23)Cc2ccc3c(c2)OCO3)nc(N2CCN(C)CC2)n1 | -57.5% (active) | 73.4% | 60.7% | 2.58% (active) | -24.9% (active) | -20.6% (active) | – | -11.8% (active) | 0.0794% (active) | 42.6%
28 | Cc1nn(-c2nc3ccccc3[nH]2)c2c1C(c1ccc(O)cc1)CC(=O)N2 (stereo unspecified) | 51% | 109% | 101% | 69.3% | 86.9% | 97% | 89.9% | 17.7% | -14.4% (active) | –
